Tau fluor counter = counter-screen for tau fibril formation inhibitors; tau K18 P301L Alexa594 fluorescence, heparin fibrillization; Potency, µM (top dose mostly 57.7 µM), for inactives: at the top dose activity change, negative = decrease; 280,000 tested, 0.93% active; AID 1463; also: potency is read from the fitted curve at half-maximal effect; % is scaled to controls: 0 for no effect and ±100 for the full control effect; nearly all actives have a fitted effect of over 55% in size
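Human K18 P301L tau (15 uM unlabeled plus 0.24 uM Alexa 594-labeled, final) in 100 mM sodium acetate pH 7 was mixed with compound and 20 uM heparin and incubated 6 hr at 37 C.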
CBFb RUNX1 block = inhibitors of human CBF-beta and RUNX1 interaction; Q01196+Q13951; AlphaScreen CBFb-His/RUNX1-biotin binding, biochemical; Potency, µM (titrated, usually from 59.8 µM), for the others: at the top dose activity, negative = inhibition, usual class: inhibitors; 230,000 tested, under 10 active; also: % of control where 0% means no effect
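AlphaScreen proximity signal reports loss of binding between His-tagged CBF-beta and biotin-labelled RUNX1, each at 30 nM. Proteins are pre-associated for 20 minutes, compounds added for 15 minutes, then beads for 90 minutes, all at ambient temperature.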
LMNA splice mod = changes lamin A minigene splicing in HeLa cells. Potency, µM (series often up to 46.1 µM), without a hit: at the top dose ratio change, negative = inhibition, actives largely listed as inhibitors. 200,000 tested, 0.01% active. HeLa LMNA splicing GFP/RFP minigene ratio, 48 h; active = well fitted inhibition curve with a large enough effect in the signal ratio, with a control signal flat, not every such curve was filed as active; inconclusive = small, poorly fitted or top-dose-only effect, or effect the other way, or a change in a side signal; the % refers to the signal ratio; also: potency is read from the fitted curve at half-maximal effect; % is scaled to controls: 0 for no effect and ±100 for the full control effect
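S3 HeLa stable clones carrying a lamin A-EGFP splicing minigene plus DsRed2 were seeded at 600 cells/well in Opti-MEM with 2% FBS, pin-dosed and incubated 48 h at 37°C. Acumen cytometry (488 nm) gave the GFP/RFP total-intensity ratio.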
Tau fibril ThT = tau fibrillization inhibition (ThT binding) | P10636 | recombinant tau K18 P301L (four-repeat tau fragment), heparin-induced fibrillization, ThT fluorescence | Potency, µM (highest dose often 57.4 µM), inactives show at the highest dose activity, negative = inhibition, usual class: inhibitors | 270,000 tested, 2.1% active | AID 1460; also: potency is read from the fitted curve at half-maximal effect; % is scaled to controls: 0 for no effect and ±100 for the full control effect; nearly all actives have a fitted effect of over 55% in size
Target sequence (P10636 561-689 P618L limits assumed): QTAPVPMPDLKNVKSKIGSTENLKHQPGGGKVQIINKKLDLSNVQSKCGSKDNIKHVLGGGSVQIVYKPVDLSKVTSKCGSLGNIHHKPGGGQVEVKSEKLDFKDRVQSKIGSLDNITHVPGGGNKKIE
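Aggregation was driven by heparin (20 uM final) acting on recombinant tau […] bearing P301L in 100 mM sodium acetate pH 7; fibrils were detected with Thioflavin T.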
KDM4E inh = blocks human JMJD2E demethylase activity; AID 2147; Potency, µM (highest dose often 57.1 µM), inactives show top-dose activity change, negative = inhibition, usual class: inhibitors; 230,000 tested, 1.6% active; JMJD2E catalytic domain, FDH-coupled NADH fluorescence (FDH is formaldehyde dehydrogenase);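 also: potency is read from the fitted curve at half-maximal effect; 0% = wells with enzyme and -100% = buffer wells without enzyme; nearly all actives have a fitted effect of over 50% in size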
Target sequence (B2RXH2 1-337 limits assumed): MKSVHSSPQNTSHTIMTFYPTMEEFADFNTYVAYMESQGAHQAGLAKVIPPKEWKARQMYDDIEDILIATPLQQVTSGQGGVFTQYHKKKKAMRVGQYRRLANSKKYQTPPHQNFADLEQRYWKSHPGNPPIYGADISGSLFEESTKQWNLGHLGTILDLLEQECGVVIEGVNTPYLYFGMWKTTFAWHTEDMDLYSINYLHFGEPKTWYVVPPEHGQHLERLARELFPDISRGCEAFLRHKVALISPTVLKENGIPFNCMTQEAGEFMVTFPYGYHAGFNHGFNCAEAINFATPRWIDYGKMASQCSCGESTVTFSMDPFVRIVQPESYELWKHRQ
Tau FP inhib = inhibitors of human tau fibril formation | K18 P301L tau heparin fibrillization, Alexa594 FP, 6 h | 280,000 tested, 0.39% active | Potency, µM (highest dose often 57.7 µM), inactives show at the top dose activity, negative = inhibition, actives largely listed as inhibitors | P10636 | AID 1468; also: potency is read from the fitted curve at half-maximal effect; % is scaled to controls: 0 for no effect and ±100 for the full control effect; nearly all actives have a fitted effect of over 55% in size
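Compound effects on tau fibrillization are measured by Alexa 594 fluorescence polarization (ex 555, em 632 nm). K18 P301L tau is used at 15 uM with 0.24 uM labeled tracer, and 20 uM heparin induces aggregation over 6 hr at 37 C.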
Numbers without * were called inactive; ? = inconclusive; · = not tested or not shown; [ ] = remark or other dose. Rows were chosen to be rich in hits. Some 3.2% of all compounds tested hit in one or more screens of this group. Unless noted, calls follow the shape of the dose curve; as a rule, active = well fitted curve in the direction sought with a large enough effect; inconclusive = small, poorly fitted or top-dose-only effect, or another doubt; inactive = no such curve, though single readings can be large; an effect the other way counts as inactive or inconclusive.

SMILES	Tau fluor counter	CBFb RUNX1 block	LMNA splice mod	Tau fibril ThT	KDM4E inh	Tau FP inhib
Nc1cccc(-c2nc3ccc(N)cc3s2)c1	?	1.8%	-7.5%	?	?	7.7%
CSc1ccc(Nc2nn(-c3ccc(OC(F)(F)F)cc3)nc2C(C)=O)cc1	-6.3%	·	·	-7.9%	·	-12.0%
NC(=O)c1cccc2ccccc12	6.1%	7.0%	·	2.0%	-7.0%	9.0%
COC(=O)c1cccc(Nc2c(-c3ccc(SC)cc3)nc3nc[nH]n23)c1	?	·	-10.9%[46 µM]	?	·	12.4%
Oc1ccc(N=C/C=C/c2cccc(Br)c2)cc1-c1nc2ccccc2s1	?	?	?	6.31µM*	25.1µM*	-15.0%
CCc1cc(C(c2ccc(OC)c(OC)c2)N2CCOCC2)c(NC(=O)c2ccccc2)s1 (centres undefined)	?	-3.9%	-24.5%	?	-7.7%	3.7%
CCN(c1cccc(C)c1)S(=O)(=O)c1cc(Br)cc2c1N(C(C)=O)C(C)C2 (centres undefined)	?	·	·	?	·	-4.3%
O=C(Nn1c(O)c(C=C2N=c3ccccc3=N2)sc1=S)c1ccccc1	14.1µM*[quencher]	-23.2%	3.4%	14.1µM*	1.0%	-1.8%
COc1cccc(-c2nc(S(=O)(=O)c3ccccc3)c(NCc3ccccc3)o2)c1	?	·	·	-3.0%	·	-10.5%
CN1/C(=C\C(=S)NC(=O)c2ccccc2Cl)C(C)(C)c2ccccc21	-4.3%	·	?	11.2µM*	-3.1%	4.8%
COc1ccc(-c2nc(-c3ccccc3)c(-c3cc([N+](=O)[O-])ccc3C)[nH]2)cc1OC	?	?	19.4%	?	-3.1%	?
CCOc1ccc(Nc2nc3ccccc3n3nnnc23)cc1	?	-0.3%	14.8%	-15.6%	?	9.5%
O=C(N/N=C/c1ccc(N2CCOCC2)cc1)c1ccc(O)cc1	-20.8%	4.0%	8.9%[46 µM]	5.01µM*	?	8.8%
CN(c1ccccc1)S(=O)(=O)c1cccc(NC(=O)c2ccc3ncsc3c2)c1	15.8µM*[quencher]	3.9%	·	-7.0%	-10.1%	?
CCOC(=O)C1=C(C)N[C@@]2(O)c3ccccc3C(=O)[C@@]12O	-10.6%	15.3%	?	3.55µM*	-8.2%	?
CNC(=O)c1ccc(Nc2nnc(-c3ccc(C)c(S(=O)(=O)N4CCOCC4)c3)c3ccccc23)cc1	?	·	·	-10.3%	·	?
CCC(C)(NC(=O)c1ccccc1)C(=O)O (centres undefined)	9.0%	7.3%	-5.6%	7.1%	-5.9%	1.2%
O=C(Nc1ccc2nc(-c3ccco3)c(-c3ccco3)nc2c1)NC1CC1	12.6µM*[quencher]	·	-3.7%	7.08µM*	?	?
Cc1ccc(NC2Sc3ccccc3NC2=O)cc1 (centres undefined)	-21.6%	-4.1%	24.8%[46 µM]	15.8µM*	22.4µM*	?
N#Cc1cccc(NC(=O)COC(=O)c2ccccc2Sc2ccccc2C#N)c1	?	-1.1%	-3.1%	13.5%	7.0%	15.8µM*
CC(=O)c1cccc(N(C(=O)Cn2nnc3ccccc32)C(C(=O)NCc2ccccc2)c2ccc(F)cc2)c1 (centres undefined)	-17.5%	·	·	-11.7%	·	-9.9%
COc1cc(O)c(/C=N/NC(=O)c2ccncc2)c(OC)c1[N+](=O)[O-]	-6.7%	?	-5.2%[46 µM]	?	22.4µM*	13.0%
COc1cccc(NS(=O)(=O)c2ccc3[nH]cc(C(=O)NC4CCCCC4)c(=O)c3c2)c1	3.55µM*[quencher]	·	·	?	·	7.08µM*
COC(=O)Cc1[nH]nc2c1C(c1c[nH]c3ccccc13)C(C#N)=C(N)O2 (centres undefined)	?	-2.9%	-2.4%	25.1µM*	?	-14.1%
Cn1c(N/N=C/c2c[nH]c3ccccc23)nc2ccccc21	15.8µM*[quencher]	-24.4%	?	4.47µM*	?	5.7%
COc1ccc2ccc3c(c2c1)N=CC1(O3)N(C)c2ccccc2C1(C)C (centres undefined)	?	-24.0%	?	10µM*	14.1µM*	22.4µM*
Cc1ccc(N2CCN(C(=O)c3cc4cc5ccc(C)cc5nc4s3)CC2C)cc1 (centres undefined)	-12.6%	·	·	-5.3%	·	6.8%
O=C1/C(=C\c2ccc(O)cc2)SC(=S)N1c1cccnc1	-26.7%	-0.9%	·	?	-7.0%	-20.0%
